About 510 (1.1%) of roughly 47,000 compounds were called active. The list comes from a sample in which actives are over-represented; it also holds similar structures and randomly drawn compounds. Unmarked numbers belong to inactive results. No stated cut-off is given here; in the data, active means inhibition above about 30%; inactive means the rest.

For this test, the target named is Ubiquitin carboxyl-terminal hydrolase 10 (Homo sapiens) (UniProt Q14694). Description: inhibitors of human USP10 deubiquitinase (AID 1645856). Conditions: purified USP10, Ub-rhodamine fluorescence, 60 min; at 20 µM; active compounds read high.
Chain of Ubiquitin carboxyl-terminal hydrolase 10 (Homo sapiens) (Q14694 whole entry, looked up): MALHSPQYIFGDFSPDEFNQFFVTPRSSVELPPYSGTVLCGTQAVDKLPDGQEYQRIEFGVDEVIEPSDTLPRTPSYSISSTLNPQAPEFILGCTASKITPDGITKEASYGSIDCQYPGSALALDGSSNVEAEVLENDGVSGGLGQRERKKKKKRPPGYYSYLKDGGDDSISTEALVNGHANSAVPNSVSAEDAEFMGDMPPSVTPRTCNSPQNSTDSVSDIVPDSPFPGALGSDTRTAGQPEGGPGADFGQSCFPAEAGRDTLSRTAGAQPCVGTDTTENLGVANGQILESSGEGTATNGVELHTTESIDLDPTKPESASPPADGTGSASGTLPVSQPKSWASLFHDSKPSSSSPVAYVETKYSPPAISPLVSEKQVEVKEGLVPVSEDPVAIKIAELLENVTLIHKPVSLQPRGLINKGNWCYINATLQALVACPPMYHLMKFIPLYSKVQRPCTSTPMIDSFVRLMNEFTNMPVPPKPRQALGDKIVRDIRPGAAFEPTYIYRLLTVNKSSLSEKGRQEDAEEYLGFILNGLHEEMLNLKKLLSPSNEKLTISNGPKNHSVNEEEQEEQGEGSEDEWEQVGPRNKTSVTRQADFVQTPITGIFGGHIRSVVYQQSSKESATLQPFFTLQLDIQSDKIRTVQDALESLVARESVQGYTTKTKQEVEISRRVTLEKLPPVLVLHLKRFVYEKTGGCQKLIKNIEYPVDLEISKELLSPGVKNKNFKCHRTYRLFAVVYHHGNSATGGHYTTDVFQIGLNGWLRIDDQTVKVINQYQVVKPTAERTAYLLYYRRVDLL
Usually inhibition stands for the change of the read-out against control, counted positive when it falls. Regarding `Cc1ccccc1CNC(=O)Cn1c(=O)ccn(Cc2ccc(F)cc2)c1=O`, the inhibition is 0.832%. In the case of `Cc1cc(=O)n(CC(=O)Nc2ccc3c(c2)OCO3)c2c1c(-c1ccccc1)nn2-c1ccccc1`, the inhibition is 25%.

For the molecule `CC(NC(=O)c1nc2n(n1)-c1ccccc1S(=O)(=O)N2)c1cc2ccccc2o1` (configuration not stated), the inhibition was 36.5% (active). In the case of `COC(=O)C1CCN(C(=O)CC[C@H]2CNC(=O)[C@@H]3[C@@H](CCN3Cc3ccc(C)cc3)N2C)CC1`, the inhibition is 1.61%. Turning to `Cn1ccnc1C(NC(=O)c1ccncc1)c1ccc(F)c(F)c1` (configuration not stated), the inhibition was -4.27%. To `COc1ccccc1C(=O)Nc1cccc(Oc2ccccc2)c1` belongs 11.9%; to `COc1ccc(NS(=O)(=O)c2cc(NC(=O)COc3ccccc3F)ccc2OC)cc1`, 3.65%; to `O=C(NC1CCCC1)c1cc(-c2cccnc2)n(-c2ccc(F)cc2)n1`, 1.77%. As to `O=C(c1ccccc1)c1ccc(NC2CCCc3ccccc32)c([N+](=O)[O-])c1` (configuration not stated), the inhibition was -3.29%. `Cc1cc(=O)n(CC(=O)NCc2ccccc2)c(N2CCCC2)n1`: the inhibition is -2.48%. The value for `O=C(c1ccccn1)N1CCC(c2nc3ccccc3cc2C(=O)N2CCCC2)CC1` was -0.709%; that for `COc1cccc(NC(=O)COC(=O)c2ccc(OC)c(S(=O)(=O)Nc3cc(Cl)c(OC)cc3OC)c2)c1` was 0.441%; that for `COc1ccc(C(O)Cc2nc3ccccc3n2Cc2ccc(Cl)cc2)cc1` (configuration not stated) was 1.15%. Regarding `COc1cccc(NC(=O)C(Sc2cccc(NC(=O)c3ccccc3F)c2)c2ccccc2)c1` (configuration not stated), the inhibition was 32.4% (active). Take `C=C1CCC2[C@](C)(CCC[C@]2(C)C(=O)OC)[C@H]1CCc1ccoc1C[N+](C)(C)Cc1ccccc1` (some centres not stated): the inhibition was -1.66%. In the case of `O=S(=O)(Cc1ccccc1)N1CCC2(CCN(Cc3cccc(F)c3)C2)C1` (configuration not stated), the inhibition was -2.23%.

`O=C(O)C1CCCN1C1=NS(=O)(=O)c2ccccc21` (configuration not stated): the inhibition was 0.971%.

For the molecule `CC1(C(N)=O)CN(Cc2ccnc(N3CCCC3)n2)CCO1` (configuration not stated), the inhibition is -2.23%. Turning to `Cc1c(S(=O)(=O)Nc2ccc(F)cc2)cc(C(=O)N2CCCCC2)n1C`, the inhibition is 1.47%. Consider `Cc1cc(O)c(=O)cc2c1C[C@H]1CC(C)(C)/C=C/C[C@@]3(C)Oc4cc(=O)c(O)cc(C)c4C[C@@H]3C[C@H](O)[C@]1(C)O2`, for which the inhibition is 39.9% (active).

Turning to `COc1ccc(CNC2C3=C(CCCC3)C(=O)N2CCc2ccc(Cl)cc2)cc1` (configuration not stated), the inhibition was -0.147%. The value for `CN(C)c1nc(C2CCN(C(=O)c3ccccc3)CC2)cn2nccc12` was -1.26%. The value for `O=C(CN(Cc1ccccc1Cl)S(=O)(=O)c1ccccc1F)NC(c1ccccc1)c1ccccc1` was 6.49%; that for `CCOC(=O)N1CCN(Cc2nc3ccc([N+](=O)[O-])cc3c(=O)n2-c2cccc(OC)c2)CC1` was -1.3%. The value for `N#Cc1ccccc1OCC(=O)Nc1ccc(-c2cn3ccsc3n2)cc1` was -4.52%; that for `Cn1c2c(c(=O)n(C)c1=O)[C@@H]1c3c(ccc4ccccc34)OC[C@@H]1CO2` was -4.17%.

As for `CCN1C(=O)[C@H]2CN(CCOC)C[C@H]2C12CCN(C(=O)Nc1ccccc1)CC2`, the inhibition was 0.649%. The value for `COc1ccc(-c2cc(C(=O)NCCCN3CCCC3=O)c3ccccc3n2)cc1OC` was -3.65%; that for `CCc1cccc(C)c1NC(=O)Cn1nc2ccc(C(=O)NCc3ccccc3)cn2c1=O` was 36% (active); that for `Cc1ccc(CNC(=O)CC(c2ccccc2)c2ccccc2)cc1` was 9.59%. The value for `CNC(=O)C1CN(C(=O)c2ccccc2F)CC12CCCC2` (configuration not stated) was -0.0522%. With `NC(=O)CCC(=O)N[C@H]1C[C@H]2CN(Cc3ccccc3)c3ccccc3CN2C1`, the inhibition was -7.81%.

Take `COc1cccc(CCN2CCOc3nc4c(C)cccc4cc3C2)c1OC`: the inhibition is 1.85%. To `O=C(Cn1cccc(-c2nc(-c3ccccc3)no2)c1=O)Nc1ccccc1F` belongs -5.7%; to `Cc1noc(C)c1C1CCCN1C(=O)c1c(F)cccc1F` (configuration not stated), 2.21%.

Regarding `CC(c1ccncc1)n1nccc1NC(=O)c1cccnc1Sc1ccccc1` (configuration not stated), the inhibition is -7.87%. Regarding `Cc1cccc(CNC(=O)C2CCc3nc(N4CCOCC4)ncc3C2)c1` (configuration not stated), the inhibition is -3.24%.

As to `CC(=O)Nc1sc2c(c1C(c1cccc(F)c1)N1CCN(CCO)CC1)CCCC2` (configuration not stated), the inhibition is -5.42%. With `COc1cccc(CNC(=O)c2nnn(CC(=O)Nc3cc(C)ccc3C)c2N)c1`, the inhibition is 29.8%.

On to `CNc1ccc(-c2noc([C@@H]3CCCN3C3CCN(C)CC3)n2)cn1`, for which the inhibition was -0.38%. `COc1ccc2[nH]c3c(N4CCN(C5CCCCC5)CC4)ncnc3c2c1`: the inhibition was 2.49%. The value for `C=C1CCC2[C@](C)(CCC[C@]2(C)C(=O)OC)[C@H]1CCc1ccoc1CNCC(=O)O` (some centres not stated) was 3.42%. As to `COc1ccc(C(=O)N(c2ccccn2)c2ccccn2)cc1OC`, the inhibition is -0.245%. The value for `CC(C)CC(=O)Nc1ccc(-c2nc3ncccc3o2)cc1` was 1.25%; that for `C=C1CCC2[C@](C)(CCC[C@]2(C)C(=O)OC)[C@H]1CCc1ccoc1/C=C/C(=O)O` (some centres not stated) was 46.4% (active); that for `O=S(=O)(c1ccc(F)c(Cl)c1)N1CCC(N2CCOCC2)CC1` was 1.61%. For the molecule `Cc1c(-c2nnc(-c3ccccn3)o2)nnn1-c1ccccc1Cl`, the inhibition was 1.56%. To `CC(=O)N1CCc2cc(C(O)CN3CCN(c4ccccc4)CC3)ccc21` (configuration not stated) belongs 1.48%; to `O=C(c1ccc(N2CCCCC2)nn1)N(Cc1ccccc1)c1ccccn1`, -1.8%. The value for `CS(=O)(=O)N1Cc2ccccc2OC2(CCCNC2)C1` (configuration not stated) was -0.607%; that for `O=C1CCCC2=C1C(c1ccc(C(=O)O)cc1)n1ncc(C(=O)Nc3ccc(F)cc3)c1N2` (configuration not stated) was -5.67%.

With `CC1(C)Cc2c(c(-c3ccco3)nc3sc4c(SCCCc5ccccc5)ncnc4c23)CO1`, the inhibition is 58.4% (active).

Take `CC(C)Cc1cc(-c2nn3c(-c4ccccc4Cl)nnc3s2)n[nH]1`: the inhibition was 13.8%. Consider `Cn1c(=O)n(C2CCN(C(=O)Cc3ccccc3)C2)c2ncncc21` (configuration not stated), for which the inhibition was 0.307%. The value for `O=S1(=O)C=C(CSCCO)c2cc(Cl)ccc21` was -1.29%; that for `CCc1nc2cc(N3CCC(C(=O)N4CCN(CC)CC4)CC3)cnc2nc1CC` was -3.73%.

As for `COc1ccc(NC(=O)CC2C(=O)NCCN2C(=O)Nc2ccc(F)cc2)cc1` (configuration not stated), the inhibition was -0.861%.

In the case of `COc1ccc(N2CC(c3nnc(NC(=O)CCc4ccccc4)s3)CC2=O)cc1` (configuration not stated), the inhibition is 30.4% (active). To `O=C(NCC1CCCCC1)C1CCN(C2=NS(=O)(=O)c3ccccc32)CC1` belongs -1.45%; to `Cc1ccc(N2CC(c3nnc(NC(=O)CCCc4ccccc4)s3)CC2=O)cc1` (configuration not stated), 8.86%.

As to `O=C(NCc1ccc2c(c1)OCO2)c1cn(-c2cccc(Cl)c2)nn1`, the inhibition is 28.3%. To `CCc1cccc(C)c1NC(=O)CSc1nc2c(c(=O)[nH]1)CCCC2` belongs 0.855%; to `CCOc1cccc(C2CC(=O)Nc3c2c(C)nn3-c2nncc(-c3ccc(F)cc3)n2)c1` (configuration not stated), 4.17%. Consider `O=S(=O)(Nc1cccc(O)c1)c1ccc2oc3ccc(S(=O)(=O)Nc4cccc(O)c4)cc3c2c1`, for which the inhibition is 54.6% (active). To `CCc1cc(C2CCCN2C(=O)NCc2ccc(F)cc2)on1` (configuration not stated) belongs 0.108%; to `CCc1nnc(CN2CCC(C3CCCCCN3C(=O)NC(C)C)CC2)o1` (configuration not stated), -4.07%; to `Cc1cc(-c2ccccc2C(=O)O)nc(C2CCCNC2)n1` (configuration not stated), 1.65%.

Turning to `COc1ccc(CCNC(=O)CCCn2c(=O)c3ccccc3n(CC(=O)OCc3ccccc3)c2=O)cc1OC`, the inhibition is 12.7%. Regarding `Oc1cccc2nc3c(O)cccc3nc12`, the inhibition was 41.5% (active).

Turning to `Cc1cc(C)cc(NC(=O)c2cc(CN3CCOCC3)on2)c1`, the inhibition is -1.83%. To `CC(C)C(NS(=O)(=O)c1ccc(Cl)cc1)C(=O)OCC(=O)C12CC3CC(CC(C3)C1)C2` (configuration not stated) belongs 3.82%; to `Cc1cccc(C(=O)NCc2nnc3ccccn23)c1`, 5.59%. In the case of `Clc1cc2nc(N3CCN(c4ccccn4)CC3)c3nncn3c2cc1Cl`, the inhibition is -8.09%. To `Cc1nn(-c2ccc(F)cc2)c(C)c1S(=O)(=O)NC1CC1` belongs -2.46%; to `Cc1ccc(-n2cc(-c3noc(C(=O)Nc4ccc(F)cc4C)n3)nn2)cc1`, 76.1% (active); to `O=C1c2ccccc2C2c3[nH]c4ccccc4c3C(c3ccc(F)cc3)CN12` (configuration not stated), -4.15%. Turning to `N#Cc1ccc(NC(=O)Nc2cccn(Cc3ccccc3F)c2=O)cc1`, the inhibition was 42.6% (active).

Turning to `CC(C)NC(=O)c1cc(-c2cnc(-c3ccnn3C)nc2)cn1CC1CC1`, the inhibition is -0.689%. Turning to `Cc1cccc(-n2c3c(c(=O)[nH]c2=O)CN(Cc2ccco2)CN3)c1C`, the inhibition is -1.97%. To `COc1ccccc1CN1CCC2(CC1)NC(=O)C(CC(C)C)NC2=O` (configuration not stated) belongs 0.757%; to `COC(=O)c1ccccc1NC(=O)c1cnc2ccccn2c1=O`, 0.362%. For `Cc1ncccc1Oc1nccnc1C1CCNCC1`, the inhibition is 0.116%. In the case of `O=C(NCCc1ccccc1)c1ccc2c(=O)nc3c(-c4ccccc4F)n[nH]n3c2c1`, the inhibition is 3.48%. Consider `COc1ccc(OC)c(NC(=O)CN2CCc3ccccc32)c1`, for which the inhibition is 0.258%.

Take `CCC(C(=O)NC1CCCC1)N(C(=O)Cn1nnc(-c2ccc(C)cc2)n1)c1cccc(O)c1` (configuration not stated): the inhibition was 1.22%. Take `CC1CCN(C(=O)C2CCN(C(=O)c3ccc4c(c3)nnn4C3CCCC3)CC2)CC1`: the inhibition is -0.291%.

`O=C(NCC1CCCO1)c1[nH]c2ccccc2c1Sc1ccc(Cl)cc1` (configuration not stated): the inhibition is 0.402%.

For the origin of these results see PubChem BioAssay AID1645856 (Buhrlage Lab, Dana-Farber Cancer Institute and Novartis …, 2021).
